ATXN2 expr inh – inhibitors of ATXN2 expression; HEK-293 ATXN2-luciferase reporter, luminescence, 24 h; Potency, µM (doses to about 57 µM), actives largely listed as inhibitors; hit rate 0.72% among 360,000; AID 1745845; note: nearly all actives have a fitted effect of over 55% in size
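qHTS (up to 57 uM final) was run with 24 h compound exposure of reporter cells at 37 °C. Each well was multiplexed: SteadyGlo luminescence measured ATXN2-luciferase expression after a fluorogenic Gly-Phe-AFC viability readout (25 uM final).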
A549 tox – A549 cytotoxicity, counter-screen for Nrf2 inhibitors; A549 ARE-Fluc cells, CellTiter-Fluor viability, 18-24 h; Potency, µM (titrated, usually from 46 µM), usual class: inhibitors; hit rate 0.16% among 390,000; AID 504648
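A549 ARE_Fluc cells in 5% FBS OPTI-MEM were exposed to compounds in concentration-response for 18-24 h at 37 deg C. Viability was read by CellTiter-Fluor fluorescence (Ex 405/Em 525) after 30 min, before the luciferase read.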
TGFb inhibitor – TGF-b pathway inhibition; HepG2 CAGA-GFP TGF-b/SMAD3 reporter, GFP fluorescence, 18 h; TGF-beta stimulated, 500 pg/mL final; Potency, µM (doses to about 46.1 µM), actives largely listed as inhibitors; hit rate 1.2% among 410,000; note: nearly all actives have a fitted effect of over 65% in size
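HEPG2 CAGA-GFP reporter cells (1000/well, DMEM with 1% FBS) received compounds, then recombinant TGF-beta at 500 pg/mL final for 18 hours at 37 degrees C. Per-cell GFP summed per well was normalised to unstimulated and stimulated DMSO controls before curve fitting.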
Nrf2 block – inhibitors of Nrf2 signaling; A549 ARE-Fluc reporter, luciferase luminescence, 18-24 h; Potency, µM (doses to about 46 µM), hits mostly inhibitors; hit rate 2.1% among 360,000; AID 504444; note: nearly all actives have a fitted effect of over 60% in size
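A549 ARE_Fluc cells (5000/well, 5% FBS OPTI-MEM) pre-incubated 2 h, then treated with compounds 18-24 h at 37C/5% CO2 in concentration-response. CellTiter-Fluor viability read first; BugLite luciferase luminescence after 15 min at room temperature gives Nrf2 activity.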
HepG2 viability – counter-screen for TGF-b inhibitors: cytotoxicity in HepG2 cells. HepG2 CAGA-GFP viability, ATP luminescence, 18 h. Potency, µM (titrated, usually from 46.1 µM), actives largely listed as cytotoxic. hit rate 0.76% among 410,000
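HepG2 CAGA-GFP cells (1000/well, DMEM with 1% FBS) received compound, then TGF-beta at 500 pg/mL final, and were incubated 18 hours at 37 degrees C. Viability was read by CellTiter-Glo luminescence. Media-only wells were set as complete cell-killing and DMSO as no toxicity.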
ATXN viability – viability counter-screen for ATXN expression inhibitors | S2 cells (HEK-293 line with an ATXN2-luciferase reporter) viability, CellTiter-Fluor protease fluorescence, 24 h | Potency, µM (doses to about 56.7 µM), most hits filed as cytotoxic | hit rate 0.49% among 400,000 | AID 651635; note: nearly all actives have a fitted effect of over 40% in size
Hits are given with their value; [ ] = another dose, or the depositor's remark. In the library only some 3.8% were active in any assay of this set; here they are far more common. Calls come from the whole dose curve; as a rule, active = well fitted curve in the direction sought with a large enough effect; inconclusive = small, poorly fitted or top-dose-only effect, or another doubt; inactive = no such curve, though single readings can be large; an effect the other way counts as inactive or inconclusive.

For CCN1C(=O)/C(=C/c2ccc(OC)c(OC)c2)N=C1SCC(=O)NCc1ccco1 the results were ATXN2 expr inh inactive, A549 tox inactive, TGFb inhibitor inactive, Nrf2 block inactive, HepG2 viability inactive and ATXN viability inconclusive.
`Cc1nc2ccc(NC(=O)c3cccc(S(=O)(=O)N(C)c4ccccc4)c3)cc2s1` gave ATXN2 expr inh 28µM, A549 tox inconclusive, TGFb inhibitor inconclusive, Nrf2 block 21µM, HepG2 viability inactive and ATXN viability inconclusive.
O=C(CCCN1C(=O)/C(=C/c2cccs2)SC1=S)NNC(=O)c1ccncc1 was read as A549 tox inconclusive, TGFb inhibitor inactive, Nrf2 block inconclusive, HepG2 viability inactive and ATXN viability inactive.
For COc1cccc(C(=O)COc2ccc(NC(=O)c3cccs3)cc2)c1 the results were ATXN2 expr inh inactive, A549 tox inactive, TGFb inhibitor inactive, Nrf2 block inconclusive, HepG2 viability inactive and ATXN viability inactive.
`O=C(c1ccc2c(c1)OCO2)N1CCN(S(=O)(=O)c2ccc(Cl)cc2)CC1` gave ATXN2 expr inh inactive, A549 tox inactive, TGFb inhibitor inactive, Nrf2 block inactive, HepG2 viability inactive and ATXN viability inactive.
`OC1(c2ccccc2)CC(c2ccccc2)c2ccccc2O1` (centres undefined) gave ATXN2 expr inh inconclusive, A549 tox inactive, TGFb inhibitor inconclusive, Nrf2 block inactive, HepG2 viability 22.4µM and ATXN viability inactive.
CCCCCCCCC1=NCCc2c1[nH]c1ccccc21 was read as ATXN2 expr inh inactive, A549 tox inactive, TGFb inhibitor inconclusive, Nrf2 block inconclusive, HepG2 viability 16µM and ATXN viability inactive.
Screening Cc1cc(NC(=O)COC(=O)c2cc([N+](=O)[O-])ccc2N2CCOCC2)ccc1Br returned ATXN2 expr inh inactive, A549 tox inconclusive, TGFb inhibitor inactive, Nrf2 block 18µM, HepG2 viability inactive and ATXN viability inconclusive.
Cc1cc2nc(N3C(=O)CNC3=S)sc2cc1C was read as ATXN2 expr inh inconclusive, A549 tox inactive, TGFb inhibitor inconclusive, Nrf2 block inconclusive, HepG2 viability inactive and ATXN viability inconclusive.
For CC(C)OCCCN(Cc1ccco1)C(=O)c1cc2c(s1)-c1ccccc1OC2 the results were ATXN2 expr inh inconclusive, A549 tox inactive, TGFb inhibitor inactive, Nrf2 block 16µM, HepG2 viability inactive and ATXN viability inconclusive.
Screening Cc1ccc2c(CN3CCN(S(=O)(=O)c4ccccc4C(F)(F)F)CC3)cc(=O)oc2c1C returned ATXN2 expr inh inactive, A549 tox inactive, TGFb inhibitor inactive, Nrf2 block 5.2µM, HepG2 viability inactive and ATXN viability inactive.
NC(=O)COC(=O)c1ccccc1OCc1ccccc1Cl was read as ATXN2 expr inh inactive[11.3 µM], A549 tox inactive, TGFb inhibitor inactive, Nrf2 block inactive, HepG2 viability inactive and ATXN viability inactive.
`Cc1ccc(CN2COc3c(Cl)cc4c(-c5ccccc5)cc(=O)oc4c3C2)cc1` gave ATXN2 expr inh inactive, A549 tox inactive, TGFb inhibitor inactive, Nrf2 block inconclusive, HepG2 viability inactive and ATXN viability inactive.
Screening CC(C)N(C(=O)[C@H]1C[C@H](CC(=O)NCCCN(C)C)C(=O)N2CCc3c([nH]c4cc(-c5ccco5)ccc34)[C@]12C)C(C)C returned ATXN2 expr inh inconclusive, A549 tox inactive, TGFb inhibitor inconclusive, Nrf2 block inactive, HepG2 viability 20µM and ATXN viability 32µM.
Screening O=C(c1ccc2c(c1)OCO2)N(Cc1ccco1)C1(C(=O)NC2CCCCC2)CCCCC1 returned ATXN2 expr inh inactive, A549 tox inconclusive, TGFb inhibitor inactive, Nrf2 block 18µM, HepG2 viability inactive and ATXN viability inconclusive.
`COCCNC(=O)CCCn1c(SCc2ccccc2Cl)nc2c(sc3ccccc32)c1=O` gave ATXN2 expr inh inactive, A549 tox inactive, TGFb inhibitor inactive, Nrf2 block inactive[9.27 µM], HepG2 viability inactive and ATXN viability inactive.
`Cc1ccc(NC(=O)Cn2c(=O)cnc3ccccc32)cc1S(=O)(=O)N1CCCCC1` gave ATXN2 expr inh inactive, A549 tox inactive, TGFb inhibitor inconclusive, Nrf2 block 13µM, HepG2 viability inactive and ATXN viability inactive.
Screening COc1ccc(Cn2ccc3nc(C)c(C(=O)Nc4ccc(OC)cc4OC)cc3c2=O)cc1 returned ATXN2 expr inh inactive, A549 tox inactive, TGFb inhibitor inactive, Nrf2 block inconclusive, HepG2 viability inactive and ATXN viability inactive.
`OC(COC(c1ccc(Cl)cc1)c1ccc(Cl)cc1)CN1CCN(c2ccccn2)CC1` (centres undefined) gave ATXN2 expr inh inconclusive, A549 tox inactive, TGFb inhibitor inconclusive, Nrf2 block inactive, HepG2 viability 14.1µM and ATXN viability inactive.
For Cc1ccc(SCCNC(=O)c2ccc(C)c(S(=O)(=O)Nc3ccccc3C)c2)cc1 the results were ATXN2 expr inh inconclusive, A549 tox inactive, TGFb inhibitor inconclusive, Nrf2 block 13µM, HepG2 viability inactive and ATXN viability inconclusive.

From PubChem
